Data published in the supplement of paper PMC10037445.
Over roughly 2,900 compounds, “IRF Lucia reporter activity, fold change vs agonist alone” has its median near 0.9; the highest 2% begin near 2.8. This is one part of a sample in which the highest values are shown more often than they occur.

What was measured:
RAW-Dual [1] = test: IRF Lucia reporter activity, fold change vs agonist alone; higher = enhanced IRF activity; conditions: agonist: MPLA (TLR4) […]
How it was run: (§1)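 RAW-Dual macrophages were seeded in DMEM at 50,000 cells/well in 384-well plates, given 50 nL of library stock by pin tool, and given a PRR agonist 1 h later. Plates were held at 37 °C, 5% CO2 for 20 hours, after which supernatant was read for IRF by QuantiLuc luminescence and for NF-κB by QuantiBlue absorbance at 620 nm. Reporter activity is expressed as fold change over wells that received agonist alone. A well was called cytotoxic when IncuCyte confluency fell below 70% of agonist controls in both mask sets.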

RAW-Dual [2] = test: IRF Lucia reporter activity, fold change vs agonist alone; cytotoxicity flag (confluency mask): not cytotoxic; higher = enhanced IRF activity
How it was run: as §1

RAW-Dual [3] = test: IRF Lucia reporter activity, fold change vs agonist alone; cytotoxicity flag (confluency mask): cytotoxic (confluency <70% of control); higher = enhanced IRF activity
How it was run: as §1

[4] = library stock concentration (final ~1000-fold dilution): 10 mM, cytotoxicity flag (confluency mask): not cytotoxic
[5] = agonist: 3'3'-cGAMP (STING) 10 ug/mL

**Q.** Which “IRF Lucia reporter activity” value (RAW-Dual [1]; [4]) does the source give for `COC(=O)NC(C(=O)N1CCCC1c1ncc(-c2ccc3c(c2)OC(c2ccccc2)n2c-3cc3cc(-c4cnc(C5CCCN5C(=O)C(NC(=O)OC)C(C)C)[nH]4)ccc32)[nH]1)C(C)C` (centres undefined) here?
**A.** 1.01

**Q.** Which “IRF Lucia reporter activity” value (RAW-Dual [2]; [5]) does the source give for `COCC1CC(c2ncc(-c3ccc4c(c3)COc3cc5c(ccc6[nH]c(C7CCC(C)N7C(=O)C(NC(=O)OC)C(C)C)nc65)cc3-4)[nH]2)N(C(=O)C(NC(=O)OC)c2ccccc2)C1` (centres undefined) (library stock concentration (final ~1000-fold dilution): 10 mM) here?
**A.** 0.767

**Q.** And the “IRF Lucia reporter activity” value (RAW-Dual [2]; agonist: LPS (TLR4) 0.1 ug/mL)?
**A.** 0.91

**Q.** `COC(=O)NC(C(=O)N1CCCC1c1ncc(-c2ccc(-c3ccc(-c4cnc(C5CCCN5C(=O)C(NC(=O)OC)C(C)C)[nH]4)cc3)cc2)[nH]1)C(C)C.Cl.Cl` (centres undefined) was tested. Which “IRF Lucia reporter activity” value (RAW-Dual [1]; [4]) did it give?
**A.** 5.97

**Q.** Which “IRF Lucia reporter activity” value (RAW-Dual [2]; [5]) does the source give for `COC(=O)NC(C(=O)N1CCCC1c1ncc(-c2ccc(-c3ccc(-c4cnc(C5CCCN5C(=O)C(NC(=O)OC)C(C)C)[nH]4)cc3)cc2)[nH]1)C(C)C.Cl.Cl` (centres undefined) (library stock concentration (final ~1000-fold dilution): 10 mM) here?
**A.** 0.948

**Q.** And the “IRF Lucia reporter activity” value (RAW-Dual [2]; agonist: LPS (TLR4) 0.1 ug/mL)?
**A.** 7.56

**Q.** With `NC(=O)C(CCC(F)(F)F)N(Cc1ccc(-c2ncon2)cc1F)S(=O)(=O)c1ccc(Cl)cc1` (centres undefined) as the compound, how does the “IRF Lucia reporter activity” value (RAW-Dual [1]; [4]) read?
**A.** 1.3

**Q.** With `NC(=O)C(CCC(F)(F)F)N(Cc1ccc(-c2ncon2)cc1F)S(=O)(=O)c1ccc(Cl)cc1` (centres undefined) (library stock concentration (final ~1000-fold dilution): 10 mM) as the compound, how does the “IRF Lucia reporter activity” value (RAW-Dual [2]; [5]) read?
**A.** 0.94

**Q.** And the “IRF Lucia reporter activity” value (RAW-Dual [2]; agonist: LPS (TLR4) 0.1 ug/mL)?
**A.** 1.56

**Q.** How did the “IRF Lucia reporter activity” value (RAW-Dual [2]; [5]) turn out when `CC1COCCN1c1cc(C2(S(C)(=N)=O)CC2)nc(-c2ccnc3[nH]ccc23)n1` (centres undefined) (library stock concentration (final ~1000-fold dilution): 10 mM) was run?
**A.** 0.193

**Q.** What about the “IRF Lucia reporter activity” value (RAW-Dual [2]; agonist: LPS (TLR4) 0.1 ug/mL) of the same compound?
**A.** 1.39

**Q.** Which results are given for `COc1cc(C=CC(=O)OCC[N+](C)(C)C)cc(OC)c1O` (library stock concentration (final ~1000-fold dilution): 10 mM)?
**A.** IRF Lucia reporter activity (RAW-Dual [2]; [5]): 0.894; IRF Lucia reporter activity (RAW-Dual [2]; agonist: LPS (TLR4) 0.1 ug/mL): 1.04

**Q.** `O=c1cc(N2CCOCC2)oc2c(-c3ccccc3)cccc12` was tested. Which “IRF Lucia reporter activity” value (RAW-Dual [1]; library stock concentration (final ~1000-fold dilution): 10 mM, cytotoxicity flag (confluency mask): cytotoxic (confluency <70% of control)) did it give?
**A.** 0.627

**Q.** Which results are given for `O=c1cc(N2CCOCC2)oc2c(-c3ccccc3)cccc12` (library stock concentration (final ~1000-fold dilution): 10 mM)?
**A.** IRF Lucia reporter activity (RAW-Dual [3]; [5]): 0.353; IRF Lucia reporter activity (RAW-Dual [3]; agonist: LPS (TLR4) 0.1 ug/mL): 0.393

**Q.** Which results are given for `O=c1cc(N2CCOCC2)oc2c(-c3cccc4c3sc3ccccc34)cccc12` (library stock concentration (final ~1000-fold dilution): 2 mM)?
**A.** IRF Lucia reporter activity (RAW-Dual [2]; [5]): 0.548; IRF Lucia reporter activity (RAW-Dual [2]; agonist: LPS (TLR4) 0.1 ug/mL): 7.23

**Q.** What does the source list for `O=c1nc(N2CCOCC2)oc2c(-c3cccc4c3sc3ccccc34)cccc12` (library stock concentration (final ~1000-fold dilution): 10 mM)?
**A.** IRF Lucia reporter activity (RAW-Dual [2]; [5]): 0.298; IRF Lucia reporter activity (RAW-Dual [2]; agonist: LPS (TLR4) 0.1 ug/mL): 1.03

**Q.** Which “IRF Lucia reporter activity” value (RAW-Dual [1]; library stock concentration (final ~1000-fold dilution): 2 mM, cytotoxicity flag (confluency mask): not cytotoxic) does the source give for `O=c1cc(N2CCOCC2)oc2c(-c3cccc4c3sc3ccccc34)cccc12` here?
**A.** 2.7

**Q.** Which “IRF Lucia reporter activity” value (RAW-Dual [2]; [5]) does the source give for `COc1ccc(C2OCC3C(c4ccc(OC)c(OC)c4)OCC23)cc1OC` (centres undefined) (library stock concentration (final ~1000-fold dilution): 10 mM) here?
**A.** 1.35

**Q.** And the “IRF Lucia reporter activity” value (RAW-Dual [2]; agonist: LPS (TLR4) 0.1 ug/mL)?
**A.** 0.899

**Q.** Which “IRF Lucia reporter activity” value (RAW-Dual [2]; [5]) does the source give for `O=C(C=Cc1ccc(O)cc1)c1ccc(O)cc1O` (library stock concentration (final ~1000-fold dilution): 10 mM) here?
**A.** 0.252

**Q.** And the “IRF Lucia reporter activity” value (RAW-Dual [2]; agonist: LPS (TLR4) 0.1 ug/mL)?
**A.** 0.535

**Q.** How did the “IRF Lucia reporter activity” value (RAW-Dual [1]; [4]) turn out when `COC(=O)C1=C(C)NC(C)=C(C(=O)OC(C)(C)CN(C)CCC(c2ccccc2)c2ccccc2)C1c1cccc([N+](=O)[O-])c1` (centres undefined) was run?
**A.** 2.39

**Q.** With `COC(=O)C1=C(C)NC(C)=C(C(=O)OC(C)(C)CN(C)CCC(c2ccccc2)c2ccccc2)C1c1cccc([N+](=O)[O-])c1.Cl` (centres undefined) as the compound, how does the “IRF Lucia reporter activity” value (RAW-Dual [1]; [4]) read?
**A.** 2.1

**Q.** What does the source list for `COC(=O)C1=C(C)NC(C)=C(C(=O)OC(C)(C)CN(C)CCC(c2ccccc2)c2ccccc2)C1c1cccc([N+](=O)[O-])c1.Cl` (centres undefined) (library stock concentration (final ~1000-fold dilution): 10 mM)?
**A.** IRF Lucia reporter activity (RAW-Dual [2]; [5]): 0.139; IRF Lucia reporter activity (RAW-Dual [2]; agonist: LPS (TLR4) 0.1 ug/mL): 3.23

**Q.** How did the “IRF Lucia reporter activity” value (RAW-Dual [2]; [5]) turn out when `COC(=O)C1=C(C)NC(C)=C(C(=O)OCCN(C)Cc2ccccc2)C1c1cccc([N+](=O)[O-])c1.Cl` (centres undefined) (library stock concentration (final ~1000-fold dilution): 10 mM) was run?
**A.** 0.3

**Q.** What about the “IRF Lucia reporter activity” value (RAW-Dual [2]; agonist: LPS (TLR4) 0.1 ug/mL) of the same compound?
**A.** 1.4

**Q.** With `COC(=O)C1=C(C)NC(C)=C(C(=O)OCCN(C)Cc2ccccc2)C1c1cccc([N+](=O)[O-])c1.Cl` (centres undefined) as the compound, how does the “IRF Lucia reporter activity” value (RAW-Dual [1]; [4]) read?
**A.** 1.12

**Q.** How did the “IRF Lucia reporter activity” value (RAW-Dual [2]; [5]) turn out when `COC(=O)C1=C(C)NC(C)=C(C(=O)OC(C)(C)CN(C)CCC(c2ccccc2)c2ccccc2)C1c1cccc([N+](=O)[O-])c1` (centres undefined) (library stock concentration (final ~1000-fold dilution): 10 mM) was run?
**A.** 0.134

**Q.** And the “IRF Lucia reporter activity” value (RAW-Dual [2]; agonist: LPS (TLR4) 0.1 ug/mL)?
**A.** 1.96
